For assay [1], the system named is Human papillomavirus type 1a protein E7 (residues 44-93). Description: HPV1a E7 fragment binders on microarrays, primary screen, biochemical, small-molecule microarray, residues 44-93, 635 nm fluorescence (AID 1108).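 Note: E7 fragment applied at 1 µg/mL in TBST for 1 h at 4 C; score combines spot fluorescence with its signal to noise ratio.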 To be noted: small-molecule microarray binding, fluorescence 635 nm; higher = more signal.
The nature of assay [2]: modulators of HCV replicon luciferase signal, primary screen, HCV replication inhibitor project, Huh7 cells, luciferase reporter (AID 1109).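 Note: huh7 hepatoma cells harbouring a luciferase neomycin HCV replicon reporter; luciferase luminescence as measure of HCV replicon replication; test concentration not given here.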 Particulars: 48 h, higher = more signal. In general terms: Replicon systems follow genome replication, usually without infectious particles.
For assay [3], the target named is Left-right determination factor 2 (Homo sapiens) (UniProt O00292). Description: LEFTY2 binders on small-molecule microarrays, primary screen, biochemical, small-molecule microarray, 635 nm fluorescence scan (AID 1110). Particulars: LEFTY2 binding, higher = more signal.
In assay [4] the target is Calmodulin-1 (Homo sapiens) (UniProt P0DP23). Put plainly: CALM1 binders on microarrays, EGTA buffer, profiling panel, biochemical, small-molecule microarray, Cy5-labelled CALM1 (AID 1111).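 Note: labelled calmodulin applied in Tris saline Tween buffer holding calcium plus EGTA and DTT.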 To be noted: Cy5-CALM1 binding fluorescence, higher = more signal.
Assay [5] shares this target. Put plainly: calcium-bound CALM1 binders on microarrays, profiling panel, artefact control for SMM control-protein annotation, biochemical, small-molecule microarray, Cy5-labelled CALM1, plus calcium (AID 1112).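 Note: score merges spot fluorescence with signal to noise from triplicate slides.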 To be noted: Cy5-CALM1 binding fluorescence, higher = more signal.
A short description of assay [6]: small-molecule microarray binders of probe aWnt5a, primary screen, biochemical, biotinylated probe, 635/667 nm fluorescence (AID 1113).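 Note: score merges 667 nm fluorescence intensity with signal-to-noise per printed feature.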 To be noted: higher = more signal.
Assay [7] in a line: small-molecule microarray binders of probe aShh, primary screen, biochemical, biotinylated probe, 635/667 nm fluorescence (AID 1114).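 Note: probe is biotin-labelled aShh protein from a stem cell growth factor screen; measures binding of labelled protein to compounds printed on the slide; score merges feature fluorescence at 667 nm with signal-to-noise.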 To be noted: higher = more signal.
Assay [8] is described as follows: small-molecule microarray binders of probe aNog, primary screen, biochemical, biotinylated probe, 635/667 nm fluorescence (AID 1115).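 Note: probe is biotinylated aNog protein used at 0.15 µg/mL for 1 h at 4 C; z-score combines 667 nm fluorescence of each spot with its signal to noise.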 Particulars: higher = more signal.
Assay [9] addresses Torsin-1A-interacting protein 1 (Homo sapiens) (UniProt Q5JTV8). Put plainly: LAP1 binders from COS7 cell lysate, primary screen, small-molecule microarray, 635/667 nm fluorescence (AID 1116). Particulars: COS7-hLAP1 lysate binding, 635 nm fluorescence, higher = more signal.
Assay [10] has as its target Alpha-bungarotoxin (Bungarus multicinctus) (UniProt P60615). Description: alpha-bungarotoxin binders on microarray, profiling panel, artefact control for SMM control protein annotation, biochemical, small-molecule microarray, Alexa647 label, 635/667 nm fluorescence (AID 1117). To be noted: alpha-BTX-A647 binding fluorescence, higher = more signal.
Another assay deals with Albumin (Bos taurus) (UniProt P02769). Put plainly: bovine serum albumin binders on microarray, profiling panel, artefact control for SMM control protein annotation, biochemical, small-molecule microarray, Alexa647 label, 635/667 nm fluorescence (AID 1118).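 Note: score merges 667 nm emission intensity and signal-to-noise per printed compound spot.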 Particulars: BSA-A647 binding, fluorescence 635 nm, higher = more signal.
Assay [11] can be described thus: small-molecule microarray binders of probe aXIP, primary screen, biochemical, NeuroSMM set, 635/667 nm fluorescence (AID 1119).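 Note: probe is the protein aXip251-270 applied at 1 µg/mL to compound-printed slides; binding of probe to printed compounds measured as 667 nm fluorescence plus signal to noise.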 Particulars: higher = more signal, called active from +8 up or from −8 down.
A short description of assay [12]: small-molecule binders of probe aNOTCH3, primary screen, biochemical, small-molecule microarray, 635/667 nm fluorescence (AID 1120).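 Note: probe is a biotin-tagged antibody raised against NOTCH3 rather than NOTCH3 protein; score merges spot fluorescence near 667 nm with spot signal to noise.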 To be noted: higher = more signal.
The nature of assay [13]: small-molecule binders of probe aNOTCH2, primary screen, biochemical, small-molecule microarray, 635/667 nm fluorescence (AID 1121).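 Note: score merges feature fluorescence read at 667 nm with its signal to noise.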 Particulars: higher = more signal.
Assay [14] deals with Carbonic anhydrase 2 (Homo sapiens) (UniProt P00918). Put plainly: CAII small-molecule binders, profiling panel, biochemical, small-molecule microarray, Alexa647-labelled CAII (AID 1122). Particulars: CAII-A647 binding fluorescence, higher = more signal.
The nature of assay [15]: COS7 lysate on small-molecule microarray, probe aHis, 635 nm (AID 1123).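 Note: z-score combines 667nm fluorescence intensity with signal-to-noise per printed compound spot.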 To be noted: COS7 cell lysate, fluorescence, higher = more signal.
The nature of assay [16]: compound binding in COS7 lysate, probe aLAP1, primary screen, cell lysate, small-molecule microarray (AID 1124).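 Note: lysate comes from COS7 cells expressing LAP1 and is applied at 0.3 µg/mL; score merges spot fluorescence near 667 nm with signal-to-noise over triplicate slides.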 Particulars: probe aLAP1, fluorescence, higher = more signal.
A further assay relates to Sam68 (KHDRBS1). Put plainly: Sam68 small-molecule binders, primary screen, biochemical, small-molecule microarray, 635 nm fluorescence (AID 1125).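 Note: score merges 667 nm channel intensity with signal to noise over triplicate slides.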 Particulars: small-molecule microarray binding, higher = more signal.
The test system of assay [17] is Chordin-like protein 2 (CHRDL2). Description: CHRDL2 small-molecule binders, primary screen, biochemical, small-molecule microarray, 635 nm fluorescence (AID 1126).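 Note: printed compound slides probed with Chrdl2 protein at 4 µg/mL for 1 h at 4 C; score merges 667 nm emission intensity with signal to noise over three replicate slides.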 Particulars: small-molecule microarray binding, fluorescence 635 nm; higher = more signal.
Assay [18] deals with Concanavalin-A (Canavalia ensiformis) (UniProt P02866). Put plainly: ConA small-molecule binders, primary screen, artefact control for SMM control protein annotation, biochemical, small-molecule microarray, Alexa647 label, 635 nm (AID 1127).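 Note: z combines 667 nm emission intensity with signal-to-noise across three replicate slides.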 Particulars: ConA-A647 binding fluorescence, higher = more signal.

Calls of active or inactive are those of the source.

Chain of Albumin (Bos taurus) (P02769 whole entry, looked up): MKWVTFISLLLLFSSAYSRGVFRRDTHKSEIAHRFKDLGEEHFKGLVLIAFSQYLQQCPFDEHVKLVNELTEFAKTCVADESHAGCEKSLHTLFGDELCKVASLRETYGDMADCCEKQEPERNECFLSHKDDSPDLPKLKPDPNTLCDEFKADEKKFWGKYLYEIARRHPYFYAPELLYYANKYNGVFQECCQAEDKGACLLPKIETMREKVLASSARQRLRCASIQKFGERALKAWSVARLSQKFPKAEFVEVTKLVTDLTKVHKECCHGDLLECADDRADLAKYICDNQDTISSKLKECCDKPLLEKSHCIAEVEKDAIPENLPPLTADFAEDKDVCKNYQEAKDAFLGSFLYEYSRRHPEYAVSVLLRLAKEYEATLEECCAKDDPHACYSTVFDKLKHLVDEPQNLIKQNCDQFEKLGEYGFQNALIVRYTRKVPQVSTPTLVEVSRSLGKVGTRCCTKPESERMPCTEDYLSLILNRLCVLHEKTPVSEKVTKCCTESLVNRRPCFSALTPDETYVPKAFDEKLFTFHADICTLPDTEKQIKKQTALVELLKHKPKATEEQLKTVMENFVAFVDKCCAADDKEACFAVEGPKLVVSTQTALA
Chain of Concanavalin-A (Canavalia ensiformis) (P02866 whole entry, looked up): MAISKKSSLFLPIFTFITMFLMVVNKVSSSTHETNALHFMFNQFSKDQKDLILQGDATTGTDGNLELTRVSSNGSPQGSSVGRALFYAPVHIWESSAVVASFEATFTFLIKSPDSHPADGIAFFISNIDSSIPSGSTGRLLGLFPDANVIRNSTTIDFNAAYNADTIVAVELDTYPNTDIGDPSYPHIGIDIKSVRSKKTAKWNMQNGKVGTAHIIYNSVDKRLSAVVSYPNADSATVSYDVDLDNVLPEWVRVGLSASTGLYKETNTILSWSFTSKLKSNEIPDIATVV
Chain of Torsin-1A-interacting protein 1 (Homo sapiens) (Q5JTV8 whole entry, looked up): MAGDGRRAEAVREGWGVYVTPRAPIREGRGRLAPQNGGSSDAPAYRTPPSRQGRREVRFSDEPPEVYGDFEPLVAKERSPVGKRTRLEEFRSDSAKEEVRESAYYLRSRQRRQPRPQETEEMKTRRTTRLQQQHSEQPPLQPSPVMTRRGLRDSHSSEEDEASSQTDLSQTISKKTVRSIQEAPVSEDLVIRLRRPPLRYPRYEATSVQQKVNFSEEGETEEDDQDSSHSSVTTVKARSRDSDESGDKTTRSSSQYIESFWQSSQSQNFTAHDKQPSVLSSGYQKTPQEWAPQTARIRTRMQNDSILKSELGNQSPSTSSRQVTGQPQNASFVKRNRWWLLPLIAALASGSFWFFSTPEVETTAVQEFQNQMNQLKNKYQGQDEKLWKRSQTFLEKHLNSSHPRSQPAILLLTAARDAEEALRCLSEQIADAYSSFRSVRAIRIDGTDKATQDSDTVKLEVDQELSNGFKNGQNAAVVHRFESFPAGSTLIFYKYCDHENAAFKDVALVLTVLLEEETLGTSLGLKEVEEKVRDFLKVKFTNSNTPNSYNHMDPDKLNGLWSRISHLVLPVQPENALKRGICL
Chain of Alpha-bungarotoxin (Bungarus multicinctus) (P60615 whole entry, looked up): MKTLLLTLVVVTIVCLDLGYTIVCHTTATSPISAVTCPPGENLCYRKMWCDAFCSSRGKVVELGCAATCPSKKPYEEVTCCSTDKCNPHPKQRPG
Chain of Left-right determination factor 2 (Homo sapiens) (O00292 whole entry, looked up): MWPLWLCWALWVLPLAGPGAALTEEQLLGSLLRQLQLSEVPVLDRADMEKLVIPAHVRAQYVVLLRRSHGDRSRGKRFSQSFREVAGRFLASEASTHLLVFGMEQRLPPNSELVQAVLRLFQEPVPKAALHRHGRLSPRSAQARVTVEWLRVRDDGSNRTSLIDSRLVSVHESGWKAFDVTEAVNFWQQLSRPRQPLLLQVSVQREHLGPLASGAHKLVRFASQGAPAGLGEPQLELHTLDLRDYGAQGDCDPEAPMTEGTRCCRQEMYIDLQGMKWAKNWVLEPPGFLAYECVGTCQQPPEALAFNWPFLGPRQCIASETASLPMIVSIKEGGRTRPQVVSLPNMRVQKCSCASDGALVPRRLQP

On to `COc1cc(C(O)C2C=CC3C(=O)N(C)C(=O)C3N2NC(=O)OC(C)(C)C)cc(OC)c1OC` (stereo not given), for which the composite z-score in [1] amounted to 0.968; in [3], 0.0493; in assay [4], 1.34; in [5], 0.12; in assay [6], 0.343; in [7] it was 0.848. The composite z-score is 1.6 in assay [8]; 0.102 in assay [9]; 0.312 in [10]; 1.03 in the assay with Albumin (Bos taurus); 0.576 in assay [12]; 0.46 in [13]. For the same compound, the composite z-score in [14] was 0.682; in [15] it was 2.63; in [16], 0.954; in the assay on Sam68 (KHDRBS1), 1.26; in assay [17] it was -0.217; in assay [18], 0.92. The z-score in [2] is -0.639. In addition, the composite Z-score in [11] was 0.523 (inactive).
For `CCCCC(CC)C(O)C1C=CC2C(=O)NC(=O)C2N1Nc1ccccn1` (stereo not given), the composite z-score in assay [1] was 1.46; in assay [3] it was 0.0645; in [4], 1.07; in assay [5], 0.431; in assay [6], 0.0919; in assay [7] it was -0.119. The composite z-score in assay [8] was 1.19; in [9] it was 0.927; in [10], 1.36; with Albumin (Bos taurus), 0.806; in assay [12], 0.0866; in assay [13], -0.0071. The composite z-score in assay [14] is 0.677; in [15] it was 2.53; in assay [16], 0.321; in the assay on Sam68 (KHDRBS1) it was 1.27; in assay [17] it was -0.105; in assay [18] it was 0.86. In assay [2], the z-score is -0.201. Moreover, the composite Z-score in assay [11] is 0.975 (inactive).
On to `CC(C)CN1C(=O)[C@@]2(Cc3ccccc31)c1ccccc1C(=O)N(Cc1ccccc1)[C@H]2c1ccc(CO)cc1`, for which the composite z-score in [1] is -0.587; in assay [3], -0.757; in assay [4], -0.361; in assay [5], -0.195; in assay [6], -0.096; in assay [7], -0.206. In addition, the composite z-score in [8] is -0.175; in assay [9], -0.845; in assay [10], -0.0612; in the assay with Albumin (Bos taurus) it was 0.488; in assay [12], -0.197; in [13] it was -0.138. The composite z-score in assay [14] is 0.441; in [15], 0.179; in [16], 0.254; with Sam68 (KHDRBS1), -1.72; in assay [17], -1.03; in assay [18], -0.616. The z-score in [2] was found to be 0.15. The composite Z-score in [11] was 0.671 (inactive).
As for `COCCOC(=O)N1C(=O)[C@@]2(c3cc(C#Cc4ccc(OC)cc4)ccc31)[C@H](C(N)=O)[C@H]1C(=O)O[C@H](c3ccccc3)[C@H](c3ccccc3)N1[C@@H]2c1ccc(OCCO)cc1`, the composite z-score is 1.42 in assay [1]; 0.746 in assay [3]; 0.894 in assay [4]; -0.454 in assay [5]; -0.0512 in assay [6]; -0.12 in [7]. The composite z-score is 0.492 in [8]; 1.09 in assay [9]; 1.5 in [10]; -0.884 with Albumin (Bos taurus); 0.43 in assay [12]; -0.0984 in [13]. Moreover, the composite z-score in assay [14] came to 0.332; in assay [15], 1.79; in [16], 0.52; in the assay with Sam68 (KHDRBS1), 1.3; in [17], 0.714; in assay [18], 0.921. The z-score in [2] was -2.25. Further, the composite Z-score in assay [11] was 0.393 (inactive).
With `COCCOC(=O)N1C(=O)[C@@]2(c3cc(C#CCNC(N)=O)ccc31)[C@H](c1ccc(OCCO)cc1)N1[C@H](c3ccccc3)[C@H](c3ccccc3)OC(=O)[C@H]1[C@@H]2C(=O)N1CCN(c2ncccn2)CC1`, the composite z-score in [1] is 1.23; in assay [3], 0.93; in assay [4], 0.515; in assay [5] it was 0.53; in [6], 0.0657; in assay [7], -0.138. Further, the composite z-score in assay [8] is -0.0724; in assay [9] it was 0.895; in assay [10] it was 0.505; with Albumin (Bos taurus), 0.358; in assay [12], 0.31; in assay [13], 0.09. The composite z-score was determined as 0.2 in assay [14]; 0.887 in assay [15]; 0.558 in [16]; 1.29 with Sam68 (KHDRBS1); 0.908 in assay [17]; 1.11 in assay [18]. Besides, the z-score in assay [2] is -0.0743. In addition, in [11], the composite Z-score is 0.764 (inactive).
